# From PubChem
# Rtt109 HAT inh: C. albicans Rtt109 histone acetyltransferase inhibition; Q5AAJ8; purified Rtt109/Vps75, ThioGlo CoA-SH fluorescence, 4 h; inhibition, % at 34.9 µM; 0.16% of 330,000 active;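 active = inhibition of at least 50% in every replicate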
# Target sequence (Q5AAJ8 whole entry, looked up): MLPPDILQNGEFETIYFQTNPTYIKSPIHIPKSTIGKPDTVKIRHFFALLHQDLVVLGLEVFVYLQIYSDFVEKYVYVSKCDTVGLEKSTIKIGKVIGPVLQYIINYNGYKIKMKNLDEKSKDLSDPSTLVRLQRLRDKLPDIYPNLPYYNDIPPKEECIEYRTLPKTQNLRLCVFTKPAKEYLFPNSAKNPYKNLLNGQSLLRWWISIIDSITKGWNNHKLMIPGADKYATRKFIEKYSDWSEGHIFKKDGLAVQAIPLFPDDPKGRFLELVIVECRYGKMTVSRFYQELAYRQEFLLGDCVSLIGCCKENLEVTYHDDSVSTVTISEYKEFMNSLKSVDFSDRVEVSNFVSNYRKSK
# DENV2 CPE: inhibitors of DENV2 cytopathic effect; CPE inhibition, % at 9.99 µM; 1.7% of 350,000 active; AID 651640; DENV2-infected cells, cytopathic effect rescue, plate reader; in the data active = CPE inhibition above about 20%, passing the limit was not always enough; tested in BHK-21 cells;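 note: 0% = median of neutral control wells and 100% = median of positive control wells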
# Glyco luc inh: blocks N-linked glycosylation in D54 reporter cells; D54 ERlucT glycosylation luciferase reporter, 24 h; percent of 100 nM tunicamycin response; reporter increase, % at 12.5 µM; 0.23% of 360,000 active;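 active = mean luciferase reporter signal, scaled so untreated is 0 and the glycosylation-blocking control 100, at or above a set limit in every replicate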;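 note: luciferase carries N-glycosylation sites so blocking glycosylation raises the light; 0% = median of neutral control wells and 100% = median of 100 nM tunicamycin wells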
# PglD inh: blocks C. jejuni PglD acetyltransferase activity; purified PglD enzyme, DTNB colorimetric CoA detection; inhibition, % at 12.5 µM; 0.098% of 360,000 active; AID 602405; in the data active = inhibition above about 16%, passing the limit was not always enough
# * hit, by the source's call; ? = inconclusive; . = no result given; ! = a repeat was not active. Many of the other results were omitted from the sample, so hits are more common in it than they were.
SMILES,Rtt109 HAT inh,DENV2 CPE,Glyco luc inh,PglD inh
CC(=O)N1CCN(C(=O)c2ccc3c(c2)S(=O)(=O)c2ccccc2C3=O)CC1,-0.1,0.5,0.4,-7.3
CCCC(=O)N1CCC2(CC1)CN(C(=O)Nc1ccc(F)cc1)[C@@H](CO)c1c2c2ccc(OC)cc2n1C,.,-7.0,.,.
O=C(c1cnccn1)N1CC(=O)N2[C@H](CO)[C@@H](c3ccc(/C=C/c4ccccc4)cc3)[C@H]2C1,.,17.3,.,.
Cn1c(=O)[nH]c(=O)c2c1nc(SCC(N)=O)n2Cc1cccc(Br)c1,0.3,-2.6,26.6*,1.0
C[C@@H]1CN([C@H](C)CO)C(=O)c2cc(NC(=O)Nc3ccc(C(F)(F)F)cc3)ccc2O[C@@H]1CN(C)S(=O)(=O)c1ccc(F)cc1,.,-2.5,.,-5.1
O=C(N/N=C/c1ccc(O)cc1O)NC12CC3CC(CC(C3)C1)C2,.,50.5*,1.4,-2.4
COc1ccc(OC)c(NC(=O)NNS(=O)(=O)c2ccc(C)cc2C)c1,-2.1,23.4*,1.6,-3.3
CC[C@]12c3[nH]c4cc(-c5ccco5)ccc4c3CCN1C(=O)[C@@H](CC(=O)NC(C)(C)C)C[C@@H]2C(=O)N1CCN(C(=O)C2CC2)CC1,-5.0,43.3*,3.1,-3.7
O=C(c1cccnc1)N1C[C@@H]2[C@H](c3ccccc31)[C@@H](CO)N2CC1CCCCC1,.,-6.5,.,2.6
ClCCCc1cn(C[C@H]2CC[C@@H]([C@@H]3CC[C@H](Cn4cc(CCCCl)nn4)O3)O2)nn1,-1.7,22.4*,-0.5,3.6
COc1ccccc1C(=O)Nc1ccc2c(c1)C(=O)N(C)C[C@H](OC)[C@H](C)CN(C)[C@H](C)CO2,.,5.3,.,.
CC1CC(C)CN(C(=O)COC(=O)c2ccc([N+](=O)[O-])o2)C1 (centres undefined),-2.2,-2.8,-1.5,4.0
CC1(c2ccc3ccccc3c2)CCC(=O)O1 (centres undefined),0.4,22.1*,1.5,.
COc1ccc2c3c(n(C)c2c1)[C@H](CO)N(C(=O)CN(C)C)CC31CN(C(=O)C2CCC2)C1,.,2.4,.,.
Cc1noc(C)c1NC(=O)N(C)C[C@H]1Oc2ccc(NS(=O)(=O)c3c(C)noc3C)cc2CC(=O)N([C@@H](C)CO)C[C@H]1C,.,-9.4,.,0.6
O=S(=O)(N[C@@H]1CC[C@@H](CCn2cc(-c3cccnc3)nn2)O[C@@H]1CO)c1ccc(Cl)cc1,.,5.8,.,4.5
C[C@@H]1CN([C@@H](C)CO)C(=O)CCCn2cc(nn2)CO[C@H]1CN(C)S(=O)(=O)c1ccc(Cl)cc1,.,20.8*!,2.7,4.6
Cc1ccc(S(=O)(=O)N(C)C)cc1NC(=O)C(C)OC(=O)c1ccc2c(=O)n3c(nc2c1)CCC3 (centres undefined),-4.9,6.5,0.5,0.9
CN1CCN(C(=O)c2ccc3c(c2)S(=O)(=O)c2ccccc2C3=O)CC1,-2.3,63.1*,4.1,-5.4
O=C(C[C@@H]1C[C@H]2c3cc(NC(=O)C4CCC4)ccc3O[C@H]2[C@H](CO)O1)NCc1ccccc1,.,-1.3,.,0.6
O=C(C/C=N/OCc1ccc(Cl)cc1Cl)c1ccccc1,64.9*,.,0.7,-0.6
COCCNc1nc(NCc2cccs2)nc2ccsc12,.,-2.5,0.5,0.4
C[C@@H]1CN([C@@H](C)CO)C(=O)Cc2cc(NC(=O)C3CC3)ccc2O[C@H]1CN(C)S(=O)(=O)c1ccc(Cl)cc1,.,70.0*,.,-1.1
COc1ccc(C(=O)CSc2nn3c(=O)c(C(C)(C)C)nnc3s2)cc1,2.2,.,33.9*,.
O=C(N/N=C/c1cc([N+](=O)[O-])ccc1O)NC12CC3CC(CC(C3)C1)C2,1.9,-4.2,4.8,.
SMILES,Rtt109 HAT inh,DENV2 CPE,Glyco luc inh,PglD inh
Cc1ccc(C2=NOC(C)(c3nnc(-c4ccncc4)o3)C2)cc1 (centres undefined),5.1,58.1*,0.7,.
C[C@@H]1CN([C@@H](C)CO)C(=O)Cc2cc(NC(=O)Nc3cccc4ccccc34)ccc2O[C@H]1CN(C)C(=O)Nc1ccc(C(F)(F)F)cc1,.,3.3,.,-1.4
Cn1c(=O)c2c(nc3n2CC(O)CN3c2ccc(O)cc2)n(C)c1=O (centres undefined),6.9,39.0*,-1.8,-3.3
CCCCCC(=O)N1C[C@@H](O)[C@H](n2cc(COC(=O)c3ccccc3)nn2)C[C@@H]1c1ccc(C)cc1,.,74.0*,1.6,.
O=C1CC(N2CCN(S(=O)(=O)c3ccccc3F)CC2)C(=O)N1c1ccccc1Cl (centres undefined),-6.6,-7.3,1.0,8.9
O=C(C1CCCCC1)N1C[C@@H]2[C@H](c3ccccc31)[C@@H](CO)N2C(=O)Cc1ccccn1,.,5.1,.,0.6
Oc1ccc(NCc2ccccc2OCc2ccccc2)cc1,-0.6,-11.4,51.8*,.
Cc1ccc(-c2cc(=O)c3ccccc3[nH]2)cc1,-2.0,.,4.7,-1.1
Cc1ccc(S(=O)(=O)N[C@@H]2C=C[C@@H](CC(=O)N3CCc4ccccc4C3)O[C@@H]2CO)cc1,.,28.2*,.,0.9
C[C@@H]1CN([C@H](C)CO)C(=O)CCCn2cc(nn2)CO[C@@H]1CN(C)S(=O)(=O)c1ccc(Oc2ccccc2)cc1,.,0.0,.,1.5
C[C@H](CO)N1C[C@H](C)[C@@H](CN(C)Cc2ccc(C(=O)O)cc2)Oc2c(NC(=O)Cc3ccccc3)cccc2C1=O,1.6,53.0*,1.2,-1.2
CC(C)CCNC(=O)C1CC(c2ccccc2C(F)(F)F)=NO1 (centres undefined),-7.9,35.3*,-3.4,1.5
CC(C)Oc1ccc(F)cc1-c1cc(C(=O)Nc2ccc(C(C)(C)C)cc2)[nH]n1,.,4.5,42.1*,-5.5
O=S(=O)(N[C@H]1CC[C@H](CCn2cc(-c3cccnc3)nn2)O[C@@H]1CO)c1ccccc1,.,28.8*,.,0.1
CCC(C)(C)C1CCc2[nH]nc(C(=O)NCc3ccccn3)c2C1 (centres undefined),-4.0,77.0*,-1.8,2.6
COc1cccc(S(=O)(=O)N[C@@H]2CC[C@H](CCn3cc(-c4ccc(F)cc4)nn3)O[C@H]2CO)c1,.,10.2,.,-1.9
C[C@@H]1CN([C@@H](C)CO)C(=O)c2cc(NC(=O)c3ccccc3)ccc2O[C@@H](C)CCCCO[C@H]1CN(C)C(=O)Nc1ccccc1,.,8.5,.,4.4
C[C@@H](NC(=O)c1nc[nH]c1C(=O)N(C)Cc1ccccc1)c1ccccc1,-1.7,35.4*,1.6,-4.2
CO[C@H]1CN(C)C(=O)c2ccc(NC(=O)c3cnccn3)cc2OC[C@H](C)NC[C@@H]1C,.,2.2,.,.
CNC(=O)C[C@H]1CC[C@@H]2[C@H](COc3ccc(NC(=O)c4cscn4)cc3C(=O)N2C)O1,.,29.3*,.,2.6
Cc1ccccc1-c1ccc(C2[C@H]3CNC[C@@H]2N3S(=O)(=O)Cc2ccccc2)cc1 (some centres undefined),.,-6.1,.,.
C[C@@H]1CN([C@H](C)CO)C(=O)Cc2cc(NC(=O)c3ccncc3)ccc2O[C@H]1CN(C)Cc1ccc(C(=O)Nc2ccccc2N)cc1,.,-1.9,.,.
C[C@@H]1CN([C@@H](C)CO)S(=O)(=O)c2ccc(-c3ccncc3)cc2O[C@H]1CN(C)C(=O)CC1CC1,.,85.2*,.,4.9
Cc1noc(NS(=O)(=O)c2ccc(N/C=C/C(=O)c3cccnc3)cc2)c1C,72.5*,.,0.1,-2.8
COc1cc(C(=O)N/N=C(\C)c2ccc3c(c2)OCO3)cc(OC)c1OC,3.2,7.6,34.0*,.
COCCNC(=O)C[C@@H]1C[C@H]2c3cc(NC(=O)C4CCOCC4)ccc3O[C@H]2[C@H](CO)O1,.,24.2*,.,-0.3
O=S1(=O)CCO[C@H]2Cc3ccccc3[C@H]2N1Cc1cccc(Cl)c1,0.2,?,9.8,2.6
